PubChem BioAssay (NCI)
Compounds without any hit were thinned out: in the full panel of roughly 83,000, 20% have a hit.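 Compound tested at a single concentration for 48 hours in 96-well plates; a percent growth value below 10 was scored as active.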 Unmarked numbers belong to inactive results. The source made the active and inactive calls.

Tests used:
Assay in all cases: NCI-60 one-dose screen, 48 h (100 = growth as untreated, 0 = no growth, -100 = all killed)
Conditions in all cases: 10 µM unless noted
T-47D breast = test system: T-47D breast
BT-549 breast = test system: BT-549 breast
MDA-MB-435 melanoma = test system: MDA-MB-435 melanoma
SW-620 colon = test system: SW-620 colon
MCF7 breast = test system: MCF7 breast
HCT-116 colon = test system: HCT-116 colon
HCC-2998 colon = test system: HCC-2998 colon
KM12 colon = test system: KM12 colon

Compound | growth (T-47D breast) | growth (BT-549 breast) | growth (MDA-MB-435 melanoma) | growth (SW-620 colon) | growth (MCF7 breast) | growth (HCT-116 colon) | growth (HCC-2998 colon) | growth (KM12 colon)
Cc1ccc(NC(=S)N2CCOCC2)cc1C | 92.1% | 102% | 83.2% | 109% | 104% | 89.5% | 109% | 101%
CC(=O)C1C(=O)C(=O)N(c2cccc([N+](=O)[O-])c2)C1=O (stereo not drawn) | 101% | 109% | 104% | 111% | 94.3% | 109% | 85.9% | 112%
O=C(NCc1ccccc1)/C(=C/c1ccccc1)NC(=O)c1ccccc1 | 110% | 98.6% | 113% | 102% | 96.6% | 107% | 102% | 101%
Nc1nc2nnc(-c3ccccc3)c(-c3ccccc3)n2n1 | 84.7% | 103% | 106% | 97.9% | 98.7% | 102% | 93.1% | 132%
O=C(Nc1ccccc1)c1ccco1 | 103% | 98.1% | 109% | 104% | 95.5% | 92.3% | 84% | 117%
CC1(c2ccccc2)CO1 (stereo not drawn) | 109% | 112% | 113% | 108% | 103% | 101% | 111% | 108%
CC(c1ccccc1)N1C(=O)CSC1=S (stereo not drawn) | 63.4% | 32.9% | -8.13% (active) | 17.6% | 6.61% (active) | 5.85% (active) | 53.2% | -38.3% (active)
C=CCc1cc(OC)c(OC)c(OC)c1 | 108% | 96.1% | 108% | 91.8% | 113% | 99.1% | 100% | 88.7%
COC(c1ccc2c(c1)OCO2)C(C)Br (stereo not drawn) | 71.8% | 104% | 90% | 94.9% | 110% | 88.5% | 105% | 93.5%
CCOC(=O)/C(C#N)=C\c1c[nH]c2ccccc12 | 86.5% | 129% | 113% | 115% | 77% | 100% | 108% | 109%
CC(=O)NNC(=S)/N=C\C(C(=O)c1ccccc1)=C(/O)c1ccccc1 | 87.8% | 92.7% | 109% | 110% | 93.6% | 96.5% | 102% | 99.4%
CCCCCCCCNC(=O)C(C)C | 95.2% | 107% | 102% | 93.4% | 92% | 92.7% | 115% | 102%
CC(=O)N=c1ccc2nc3c(cc(N)c4ccccc43)oc-2c1 | -57.8% (active) | 10.4% | -82.3% (active) | -88.7% (active) | -74.9% (active) | -45.2% (active) | -4.32% (active) | -59.9% (active)
COC1OC(CO)C(OC)C(O)C1O (stereo not drawn) | 112% | 104% | 109% | 93.6% | 98.9% | 106% | 107% | 99.6%
CCOC(=O)N[C@H]1CCc2cc(OC)c(OC)c(OC)c2-c2ccc(SC)c(=O)cc21 | 47.7% | -9.25% (active) | -17.1% (active) | 17.4% | 13.5% | 2.61% (active) | 12.2% | 2.56% (active)
CCOC(=O)CNC | 97.2% | 109% | 98.7% | 98.2% | 93.8% | 108% | 96% | 107%
COC(CCCl)c1ccc(Cl)cc1 (stereo not drawn) | 98.1% | 102% | 107% | 100% | 99% | 103% | 106% | 102%
Nc1ncnc2c1ncn2C1OC(CO)C2OC21 (stereo not drawn) | 84.7% | 110% | 111% | 99.5% | 93.6% | 108% | 105% | 109%

Compound | growth (T-47D breast) | growth (BT-549 breast) | growth (MDA-MB-435 melanoma) | growth (SW-620 colon) | growth (MCF7 breast) | growth (HCT-116 colon) | growth (HCC-2998 colon) | growth (KM12 colon)
COc1ccc(NNS(=O)(=O)O)cc1 | 88.6% | 102% | 102% | 100% | 92.9% | 100% | 110% | 105%
Oc1ccc(N=Cc2ccc(OCc3ccccc3)cc2)cc1 | 103% | 84.6% | 88.4% | 96.1% | 99.1% | 106% | 112% | 92.8%
CCNCC(C)(C)O | 104% | 105% | 106% | 106% | 97.1% | 101% | 109% | 113%
CC(C)(C)[Si](C)(C)OCC1OC(n2cnc3c(N)ncnc32)CC1OS(C)(=O)=O (stereo not drawn) | 97.8% | 107% | 112% | 98.1% | 105% | 102% | 103% | 95.7%
CCOC(=O)c1c(C)[nH]c(C)c1C=O | 82% | 95.8% | 105% | 97.9% | 89.1% | 101% | 92.9% | 104%
COc1ccc2c(ccc[n+]2C)c1 | 102% | 113% | 110% | 101% | 96.1% | 99.8% | 104% | 90.6%
CC1CN(CCO)CC(C)O1 (stereo not drawn) | 93% | 108% | 102% | 102% | 109% | 112% | 119% | 101%
N#Cc1ccc(OC(=O)Nc2c(Cl)cc(Cl)cc2Cl)cc1 | 91.6% | 113% | 96.4% | 118% | 100% | 101% | 110% | 107%
O=C1C=Cc2ccccc2/C1=C/c1[nH]c(=O)[nH]c1O | 39.6% | 20.6% | -6.05% (active) | 22% | 12.9% | 17.2% | 54.1% | 40.2%
Cc1onc(-c2c(F)cccc2Cl)c1-c1ncc(-c2ccc(Br)cc2)o1 | 29.6% | 40.7% | 40.8% | 35.6% | 20.9% | 17.8% | 58.6% | 36.4%
CCOP(=O)(NC(c1ccccc1)c1ccccc1)OCC | 90.4% | 105% | 110% | 103% | 92.7% | 93.8% | 110% | 114%
Oc1cc2ccccc2c(-c2c(O)c(O)cc3ccccc23)c1O | 25.7% | 5.13% (active) | 10.5% | 49.4% | 12.3% | 29% | 38.6% | 52.5%
OC(CBr)CCBr (stereo not drawn) | 93.6% | 124% | 97.2% | 104% | 86.6% | 104% | 111% | 113%
ClCC(Cl)[C@@H]1CC2C=CC1C2 (stereo partly drawn) | 98.8% | 103% | 96.9% | 105% | 98.1% | 98.4% | 118% | 115%
CC1CCC(C)(C)c2ccccc21 (stereo not drawn) | 91.1% | 105% | 105% | 115% | 91.4% | 95.9% | 96.9% | 106%
COc1cccc(N=CNc2cccc(OC)c2)c1 | 92% | 101% | 102% | 98.5% | 92.2% | 92.2% | 98.9% | 87.8%
COC(=O)c1ccccc1C(=O)c1c(C)cc(C)cc1C | 88.8% | 106% | 97.6% | 93.2% | 102% | 99.7% | 94.4% | 102%
Nc1nnc2cc(F)ccc2n1 | 96% | 81.5% | 118% | 94.1% | 96.3% | 91.9% | 103% | 103%
